High-throughput results: PubChem, several laboratories
The list is not random: actives were taken first. Their share in the collection is about 2.6%.
LGR2 inh – inhibitors of bursicon-induced LGR2 CRE-luciferase signal, primary screen, cell-based, HEK293, CRE-luciferase reporter, bursicon stimulation. Drosophila bursicon receptor LGR2 (rickets). bursicon-stimulated, 4 h. inhibition, % at 9.99 µM. 380,000 tested, 0.35% active;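 active = drop in luminescence signal, shown as inhibition above about 50% in the replicate tests, limit read from the data, passing the limit was not always enough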;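 also: agonist challenge used bursicon conditioned medium at about half maximal strength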
EBV LMP1 NFkB – EBV LMP1-driven NF-kappaB luciferase reporter inhibitors, primary screen, cell-based, luminescence, single point; LMP1-induced NF-kappaB luciferase reporter cells; inhibition, % at 12.5 µM; 350,000 tested, 0.69% active; AID 504558, 2011; in the data active = inhibition above about 41%;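 also: 0% = neutral control wells and 100% = reference inhibitor control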
TROY signal inh – inhibitors of TROY-driven NF-kB signaling, primary screen, Q293 LMP1-TROYcd cells, NF-kB luciferase, uHTS; Q293 LMP1-TROYcd NF-kB luciferase reporter, 4 h; inhibition, % at 10 µM; 360,000 tested, 0.98% active;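 active = compounds whose plate-normalised and pattern-corrected inhibition of the luciferase reporter signal at the single screening dose is 50% or more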
HSP90 refold inh – HSP90 inhibitors, primary screen, cell lysate, luminescence; Heat shock protein HSP 90 (rabbit reticulocyte lysate; luciferase refolding); Rabbit reticulocyte lysate, luciferase refolding luminescence, 3 h; inhibition, % at 5.6 µM; 290,000 tested, 0.91% active;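 active = inhibition above the screen-wide mean plus 3 SD, computed separately per campaign, cut at about 16% in these data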;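 also: 0% = DMSO wells and 100% = 60 µM geldanamycin wells; inhibitors lower the luminescence because luciferase stays unfolded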
aDG glyco act – activators of alpha-DG glycosylation, primary screen, uHTS, Pro5-aDG cells, AlphaScreen; AID 624168, 2012; alpha-DG glycosylation AlphaScreen (IIH6); 0% Pro5, 100% B10-LARGE cell signal; activation, % at 10 µM; 360,000 tested, 0.22% active;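 active = activation of at least 8% versus controls, or a plate z-score of at least 8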;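 also: Pro5 are CHO cells carrying HIG-tagged alpha-DG that lacks glycosylation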
TWEAK-Fn14 inh – inhibitors of TWEAK-Fn14 signaling, primary screen, luciferase reporter cells, uHTS; TWEAK-stimulated Fn14 reporter cells, luciferase luminescence, 8 h; inhibition, % at 10 µM; 360,000 tested, 2% active; AID 1159606, 2016; in the data active = inhibition above about 50%
The depositor's hits bear a star; ? = inconclusive; . = not tested or not shown.

SMILES	LGR2 inh	EBV LMP1 NFkB	TROY signal inh	HSP90 refold inh	aDG glyco act	TWEAK-Fn14 inh
COc1cccc(C(C(=O)NC2CCCC2)N(Cc2ccccc2OC)C(=O)c2ccco2)c1 (stereo not drawn)	.	4	.	-2	0	74*
O=C(Cc1ccccc1)Nc1ncnc2c1C(c1ccccc1)c1c(ccc3ccccc13)O2 (stereo not drawn)	0	13	39	.	0	51*
Cc1onc(-c2c(F)cccc2Cl)c1C(=O)Nc1ccc(S(=O)(=O)N2CCOCC2)cc1	15	-24	7	.	0	4
Cc1nc(Nc2nc(-c3ccccc3)cc(=O)[nH]2)nc2ccccc12	63*	-2	13	6	0	2
Cc1noc(C)c1S(=O)(=O)Nc1ccc2c(c1)C(=O)N([C@H](C)CO)C[C@@H](C)[C@@H](CN(C)Cc1ccc(C(=O)Nc3ccccc3N)cc1)O2	-8	.	.	.	.	.
O=C(Nc1ccc(C(F)(F)F)cc1)N[C@H]1C=C[C@H](CC(=O)N2CCCCC2)O[C@H]1CO	12	.	.	.	.	.
Cc1ccc(S(=O)(=O)N(C)C[C@H]2Oc3ncc(C#CC4(O)CCCC4)cc3C(=O)N([C@@H](C)CO)C[C@H]2C)cc1	-16	.	.	.	.	.
CC1(c2ccccc2)CC(C)(C)N2C(=O)/C(=C3\SC(=S)NC3=O)c3cccc1c32 (stereo not drawn)	10	10	61*	1	0	70*
CC(=O)c1ccc(Nc2nc(-c3sc(C)nc3C)cs2)cc1	97*	10	17	.	0	56*
CCCOc1ccccc1N/C(=N/c1nc(C)cc(C)n1)NC(=O)COc1ccc(OC)cc1	.	24	18	5	2	53*
C(=N\Nc1nncc2ccccc12)/c1ccccn1	?	30	-19	29*	0	74*
CC1(C)CC(N2CCC(=O)N(C3CC(C)(C)NC(C)(C)C3)C2)CC(C)(C)N1	.	2	.	3	0	80*
O=C(C[C@H]1C=C[C@H](NC(=O)Cc2cccnc2)[C@H](CO)O1)Nc1ccc(-c2ccccc2)cc1	-1	.	.	.	.	.
COc1ccc(NC(=O)c2cn(-c3ccccc3)nc2-c2ccncc2)cc1	21	-3	-4	0	0	18
C[C@@H]1CN([C@H](C)CO)C(=O)c2cc(NC(=O)Cc3ccccc3)ccc2O[C@@H](C)CCCCO[C@H]1CN(C)C(=O)C1CCCCC1	-18	.	.	.	.	.
Cc1ccc2nc(NC(=O)CSCC(=O)OCC(=O)c3ccc(Br)cc3)sc2c1	.	29	64*	50*	0	74*
COC(=O)C(=O)C1CCc2c(Cl)cc(OC)c(OC)c2C1=O (stereo not drawn)	.	87*	3	.	0	8
Nc1nccc(SCc2ccc(Cl)cc2Cl)n1	3	6	18	.	0	57*
CCn1c(C)nc2cc(C(=O)NNC(=O)c3ccc(Cl)nc3)ccc21	-5	-3	11	2	0	-3
Cc1cccc(Nc2nc(-c3sc(C)nc3C)cs2)c1	-56	-21	-31	2	1	24
CCOC(=O)NC(=O)COC(=O)CCCSc1nc2ccccc2s1	-12	-5	27	10	0	54*
O=C(Nc1cc(F)ccc1F)N[C@@H]1CC[C@H](CCNC(=O)c2cnccn2)O[C@@H]1CO	7	.	.	.	.	.
Cn1cc(C(=O)c2ccc(Cl)cc2Cl)cc1C(=O)N/N=C(\N)COc1ccc(Cl)cc1Cl	.	25	19	5	1	57*
CCCC(=O)NC(c1ccccc1Cl)c1ccc2cccnc2c1O (stereo not drawn)	24	66*	2	15	0	4
Cc1ccc(S(=O)(=O)N(CC(=O)Nc2ccc(F)cc2)C(=O)N2CCN(C)CC2)cc1	6	-8	-5	.	0	6
SMILES	LGR2 inh	EBV LMP1 NFkB	TROY signal inh	HSP90 refold inh	aDG glyco act	TWEAK-Fn14 inh
Cc1snc(S(=O)(=O)/C(C#N)=N/Nc2ccc(C(F)(F)F)cc2)c1C#N	.	-4	52*	-3	0	-16
COc1cc(/C=N/Nc2snc(SC)c2C#N)cc(OC)c1OC	.	-13	.	1	0	92*
CCOc1cc(/C=N/Nc2nc(-c3cccc(S(=O)(=O)N4CCCC4)c3)cs2)ccc1O	33	0	15	-2	0	61*
CCCN1CCC(=NNc2ccc(C(=O)O)cc2)CC1	2	-3	41	-1	0	52*
c1cc(-c2cc3cc(N4CCOCC4)ccc3o2)cs1	-13	3	38	.	0	65*
COc1ccc(Cc2c(C(C)(C)C)nc3ccc(Br)cn23)c(C)c1	.	.	93*	.	0	2
COc1ccc2c3c([nH]c2c1)[C@@H](CO)N(C(=O)C1CC1)CC31CN(Cc2nccs2)C1	4	.	.	.	.	.
C[C@@H]1CN([C@H](C)CO)C(=O)Cc2cc(NC(=O)CCN3CCOCC3)ccc2O[C@@H]1CN(C)Cc1ccc(C(=O)Nc2ccccc2N)cc1	-7	.	.	.	.	.
CO[C@H]1CN(C)C(=O)c2ccc(NC(=O)C3CC3)cc2OC[C@H](C)N(CC2CCCC2)C[C@@H]1C	17	.	.	.	.	.
CCn1c(C)nc2cc(C(=O)OC(C(F)(F)C(F)F)C(F)(F)C(F)F)ccc21	.	-62	57*	0	3	1
Cc1ccnc(NC(=O)c2ccc(C(=O)c3ccccc3)cc2)c1	55*	50*	61*	.	0	88*
Cc1ccccc1NC(=O)c1cnc2ccccn2c1=O	.	29	34	10	0	83*
CC(=O)N1CCCCN2[C@H](CO)[C@H](c3ccc(-c4cccc(C)c4)cc3)[C@@H]2C1	55*	.	.	.	.	.
Cc1ccc(Nc2nc(NCc3ccco3)c3ccccc3n2)cc1	96*	-11	70*	4	0	85*
Cc1ccc2sc(NNC(=O)c3cc(=O)c4ccccc4o3)nc2c1C	-44	-6	-5	18*	0	-31
Cc1occc1C(=O)N/N=C/C=C/c1ccc(N(C)C)cc1	-25	-14	7	0	0	-8
Cn1c(=O)oc2cc(S(=O)(=O)Nc3ccc4c(c3)OCCO4)ccc21	.	12	5	0	1	65*
Cc1ccc(-c2nc(CSCC(=O)N3CCN(c4ccccn4)CC3)c(C)o2)cc1	-11	7	31	-2	2	38
O=C1c2ccccc2NC(c2cnc3ccccc3n2)N1O (stereo not drawn)	.	0	26	-2	0	74*
CN(c1ccccc1)S(=O)(=O)c1ccc(NC(=O)c2ccccc2)cc1	-10	-1	11	-4	0	18
CN1C(=O)c2cc(NC(=O)c3cscn3)ccc2OC[C@@H]2O[C@@H](CC(=O)N3CCOCC3)CC[C@H]21	7	.	.	.	.	.
O=C(NCC1CCCO1)c1cc2c([nH]c3ccccc32)c(-c2cccc(Cl)c2)n1 (stereo not drawn)	.	-6	27	2	0	56*
